Results reported in the supplement of paper PMC12067926.

Assays:
Experiment in all cases: relative growth (AUC of 72 h growth curve relative to DMSO control, dAUC) (ratio); higher = more growth (less inhibition), active = hit call of the paper
Conditions in all cases: 20 µM;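 active = growth AUC significantly below the DMSO wells by Dunnett test; inactive = the rest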
[1] = test system: Prolinoborus 1 (Prolinoborus fasciculus)
Outline: (§1)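 Isolates from Icelandic stream sediments and Silwood Park soil, along with whole sediment communities, were grown in Luria–Bertani medium to carrying capacity and diluted 1:100 into 96-well plates with each chemical at 20 µM (1% DMSO). A600 was measured hourly for 72 h, and values were averaged over three biological replicates. Relative growth (dAUC) is the spline-integrated growth-curve area over the mean of the DMSO controls.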

[2] = test system: Pseudomonas 1 (Pseudomonas baetica)
Outline: as §1

[3] = test system: Pseudomonas 2 (Pseudomonas vancouverensis)
Outline: as §1

[4] = test system: Pseudomonas 3 (Pseudomonas mandelii)
Outline: as §1

[5] = test system: Pseudomonas 4 (Pseudomonas peli)
Outline: as §1

[6] = test system: Pseudomonas 5 (Pseudomonas baetica)
Outline: as §1

[7] = test system: Pseudomonas 6 (Pseudomonas sp.)
Outline: as §1

[8] = test system: Rhizobium 1 (Rhizobium herbae)
Outline: as §1

[9] = test system: Serratia 1 (Serratia sp. 2015-2462-01)
Outline: as §1

[10] = test system: Sphingomonas 2 (Sphingomonas sp.)
Outline: as §1

Measured: relative growth

CS(=O)(=O)c1ccc(C(=O)C2C(=O)CCCC2=O)c([N+](=O)[O-])c1
inactive: [1] 0.983 | [2] 1.06 | [3] 1.02 | [4] 1.03 | [5] 1.05 | [6] 0.998 | [7] 0.96 | [8] 1.15 | [9] 1 | [10] 1.1

N#C/N=C1\SCCN1Cc1ccc(Cl)nc1
inactive: [1] 1.03 | [2] 1.05 | [3] 1.01 | [4] 1.02 | [5] 1.03 | [6] 1 | [7] 1 | [8] 1.02 | [9] 0.986 | [10] 0.998

CCC(C)(C)C(=O)OC1=C(c2ccc(Cl)cc2Cl)C(=O)OC12CCCCC2
inactive: [1] 0.952 | [2] 1.07 | [3] 0.983 | [4] 1.04 | [5] 1 | [6] 1.02 | [7] 1.06 | [8] 0.97 | [9] 0.978 | [10] 1

CCc1cccc(C)c1N(C(=O)CCl)[C@@H](C)COC
inactive: [1] 1.01 | [2] 1.09 | [3] 0.996 | [4] 1 | [5] 0.993 | [6] 1.03 | [7] 1.13 | [8] 0.952 | [9] 0.985 | [10] 0.791

CC(Oc1ccc(Oc2ncc(C(F)(F)F)cc2Cl)cc1)C(=O)O (stereo not given)
inactive: [1] 0.983 | [2] 1.1 | [3] 1.04 | [4] 1.05 | [5] 1 | [6] 1.03 | [7] 1.17 | [8] 1.11 | [9] 0.972 | [10] 1.08

Oc1ccccc1-c1ccccc1
inactive: [1] 0.977 | [2] 1.03 | [3] 0.98 | [4] 1.01 | [5] 0.935 | [6] 1.05 | [7] 1.14 | [8] 0.989 | [9] 0.959 | [10] 0.969

COC(=O)NC(=S)Nc1ccccc1NC(=S)NC(=O)OC
inactive: [1] 0.975 | [2] 1.04 | [3] 0.969 | [4] 0.99 | [5] 0.95 | [6] 1.06 | [7] 1.14 | [8] 0.959 | [9] 0.987 | [10] 1.01

COP(=O)(NC(C)=O)SC (stereo not given)
inactive: [1] 1.03 | [2] 1.07 | [3] 1.02 | [4] 1.08 | [5] 1.02 | [6] 1.02 | [7] 1.14 | [8] 0.999 | [9] 0.992 | [10] 0.94

CCNc1nc(Cl)nc(NC(C)C)n1
inactive: [1] 0.944 | [2] 0.917 | [3] 0.95 | [4] 0.996 | [5] 0.956 | [6] 1.01 | [7] 0.945 | [8] 0.995 | [9] 0.928 | [10] 1.02

CCCCOC(=O)[C@H](C)Oc1ccc(Oc2ccc(C#N)cc2F)cc1
inactive: [1] 1.02 | [2] 0.985 | [3] 1.08 | [4] 1.07 | [5] 0.967 | [6] 1.06 | [7] 1.17 | [8] 1.07 | [9] 1 | [10] 1.1

COCC(=O)N(c1c(C)cccc1C)C(C)C(=O)OC (stereo not given)
inactive: [1] 0.923 | [2] 1.06 | [3] 1.01 | [4] 1 | [5] 0.995 | [6] 1.02 | [7] 1.03 | [8] 0.907 | [9] 0.994 | [10] 1.05

COc1ncc(F)c2nc(S(=O)(=O)Nc3c(F)cccc3F)nn12
inactive: [1] 1.01 | [2] 1.05 | [3] 1.02 | [4] 1.01 | [5] 0.989 | [6] 0.958 | [7] 0.99 | [8] 0.982 | [9] 1.03 | [10] 1.04

Cc1cc(C(C#N)c2ccc(Cl)cc2)c(Cl)cc1NC(=O)c1cc(I)cc(I)c1O (stereo not given)
active: [1] 0.673 | [3] 0.757 | [4] 0.822 | [6] 0.844 | [9] 0.825 | [10] 0.0325
inactive: [2] 0.846 | [5] 0.883 | [7] 0.857 | [8] 0.478

CCOCn1c(-c2ccc(Cl)cc2)c(C#N)c(Br)c1C(F)(F)F
inactive: [1] 1.01 | [2] 1.05 | [3] 1 | [4] 1.04 | [5] 1.02 | [6] 0.998 | [7] 1.11 | [8] 1.07 | [9] 1.01 | [10] 0.848

O=C(O)c1nc(Cl)ccc1Cl
inactive: [1] 0.949 | [2] 1 | [3] 0.984 | [4] 1 | [5] 0.969 | [6] 0.971 | [7] 1.03 | [8] 1.05 | [9] 0.977 | [10] 0.931

CC(C)(C)[C@@H](O)[C@H](Oc1ccc(Cl)cc1)n1cncn1
active: [2] 0.598
inactive: [1] 1.02 | [3] 0.991 | [4] 0.991 | [5] 0.989 | [6] 0.963 | [7] 0.953 | [8] 1.05 | [9] 1.02 | [10] 1.08

CC1(C(=O)Nc2ccc(O)c(Cl)c2Cl)CCCCC1
inactive: [1] 0.938 | [2] 1.08 | [3] 1.01 | [4] 1.05 | [5] 0.976 | [6] 1.02 | [7] 1.16 | [8] 0.84 | [9] 0.976 | [10] 0.967

CCc1cnc(C2=NC(C)(C(C)C)C(=O)N2)c(C(=O)O)c1 (stereo not given)
inactive: [1] 0.973 | [2] 0.912 | [3] 0.944 | [4] 1.01 | [5] 0.967 | [6] 1.01 | [7] 1.04 | [8] 0.975 | [9] 0.958 | [10] 1.03

CCOC(=O)OC1=C(c2cc(C)ccc2C)C(=O)N[C@]12CC[C@@H](OC)CC2
inactive: [1] 1 | [2] 1.11 | [3] 0.998 | [4] 1.02 | [5] 1.02 | [6] 0.981 | [7] 1.09 | [8] 0.952 | [9] 0.987 | [10] 1.04

O=C(Nc1ccccc1-c1ccc(Cl)cc1)c1cccnc1Cl
inactive: [1] 0.978 | [2] 0.948 | [3] 0.972 | [4] 1 | [5] 0.986 | [6] 0.998 | [7] 0.959 | [8] 0.665 | [9] 0.971 | [10] 0.958

COc1ccc(C(=CC(=O)N2CCOCC2)c2ccc(Cl)cc2)cc1OC (mixture of isomers)
inactive: [1] 0.994 | [2] 1.09 | [3] 0.999 | [4] 1.03 | [5] 1.01 | [6] 0.972 | [7] 0.951 | [8] 1.02 | [9] 0.978 | [10] 1.12

CCCC1COC(Cn2cncn2)(c2ccc(Cl)cc2Cl)O1 (stereo not given)
inactive: [1] 0.954 | [2] 1.08 | [3] 0.967 | [4] 1 | [5] 0.914 | [6] 0.987 | [7] 1.02 | [8] 0.931 | [9] 0.944 | [10] 1.11

N#CCNC(=O)c1cnccc1C(F)(F)F
inactive: [1] 1.03 | [2] 1.05 | [3] 0.996 | [4] 0.97 | [5] 0.996 | [6] 1.01 | [7] 1.07 | [8] 0.857 | [9] 0.947 | [10] 1.08

CC(C)OC(=O)Nc1cccc(Cl)c1
inactive: [1] 0.976 | [2] 0.905 | [3] 0.958 | [4] 1.04 | [5] 0.981 | [6] 0.991 | [7] 0.921 | [8] 0.876 | [9] 0.974 | [10] 0.926

CC(C)N1C(=O)c2ccccc2NS1(=O)=O
inactive: [1] 1.01 | [2] 1.16 | [3] 1.03 | [4] 1.02 | [5] 0.975 | [6] 1.01 | [7] 1.03 | [8] 1.04 | [9] 0.991 | [10] 1.01

CC(C)(C)c1ccc(CSc2cnn(C(C)(C)C)c(=O)c2Cl)cc1
inactive: [1] 0.998 | [2] 1 | [3] 1.01 | [4] 1.02 | [5] 1.02 | [6] 1.01 | [7] 1.13 | [8] 1.04 | [9] 1.06 | [10] 0.802

COC(=O)Nc1nc2ccccc2[nH]1
inactive: [1] 1.03 | [2] 1.05 | [3] 0.975 | [4] 1 | [5] 1.01 | [6] 1.05 | [7] 1.08 | [8] 0.944 | [9] 0.978 | [10] 0.732

CNC(=O)ON=C(C)SC
inactive: [1] 0.938 | [2] 0.876 | [3] 0.956 | [4] 0.999 | [5] 0.946 | [6] 1.02 | [7] 0.936 | [8] 1.06 | [9] 0.936 | [10] 0.978

OC(Cn1cncn1)(c1ccc(F)cc1)c1ccccc1F (stereo not given)
inactive: [1] 0.985 | [2] 0.993 | [3] 0.999 | [4] 1.03 | [5] 1.02 | [6] 1 | [7] 0.961 | [8] 0.971 | [9] 0.991 | [10] 1.03
